Assay results taken from PubChem BioAssay AID488890 (Southern Research Specialized Biocontainment Screening …, 2010).
Hit rate of the full screen: of about 320,000 compounds, about 1,300 (0.41%) were called active. Roughly 3% stayed inconclusive and do not appear here. The rule behind the calls is not given here. A selection follows. Entries with a potency or affinity are not part of this list.

Test: growth inhibition of non-replicating M. tuberculosis (AID 488890);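 note: plate controls were DMSO cells for no effect and high antibiotic wells for full effect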
Details: Mycobacterium tuberculosis non-replicating, at 25 µM, stronger effect = higher value

Q: For `CC(C)Oc1ccc(Cn2c(=O)oc3ccccc32)cc1`, which inhibition is on record?
A: Its inhibition is 72%.

Q: Which inhibition does the source give for `CCCCOc1ccc(Cn2c(=O)oc3ccccc32)cc1` here?
A: The inhibition was 59%.

Q: Which inhibition does the source give for `CCSc1ncc(C)cc1[N+](=O)[O-]` here?
A: Its inhibition is -10.3%.

Q: Which inhibition does the source give for `O=C(c1cccs1)N1CCN(Cc2ccccn2)CC1` here?
A: The inhibition was -6.8%.

Q: For `Cc1cccc(Cn2c(Cc3ccccc3)nc3ccccc32)c1`, which inhibition is on record?
A: The inhibition was 46.2%.

Q: Which inhibition does the source give for `COCCOc1cc(N)c(Cl)cc1Cl` here?
A: Its inhibition is 10.4%.

Q: Which inhibition does the source give for `CCOC(=O)COc1cc(N2C(=O)CSCC2=O)c(Cl)cc1Cl` here?
A: Its inhibition is -8.36%.

Q: Which inhibition does the source give for `CN(C)/C=N/c1ncc(-c2ncc(C(F)(F)F)cc2Cl)cn1` here?
A: Its inhibition is -8.2%.

Q: Which inhibition does the source give for `CCn1nccc1C(=O)Nc1cccc(C)c1C` here?
A: Its inhibition is 5.9%.

Q: For `COc1ccc(CC(C)CC(=O)Nc2ccc(OC)cc2)cc1` (centres undefined), which inhibition is on record?
A: Its inhibition is 49.1%.

Q: With `O=C1N=c2ccccc2=C1c1c(O)[nH]c2c(C(F)(F)F)cccc12` as the molecule, how does the inhibition read?
A: Its inhibition is 27.4%.

Q: Which inhibition does the source give for `C=CCn1c(O)c(C2=c3ccccc3=NC2=O)sc1=Nc1ccc(O)cc1` here?
A: Its inhibition is 30.7%.

Q: Which inhibition does the source give for `CCn1c(O)c(C2=c3ccccc3=NC2=O)c2cc(Br)ccc21` here?
A: The inhibition was 73.8%.

Q: With `C=CCn1c(O)c(N=O)c2ccccc21` as the molecule, how does the inhibition read?
A: The inhibition was -1.03%.

Q: Which inhibition does the source give for `Cc1ccc2c(c1)c(C1=NC(=S)NC1=O)c(O)n2C` here?
A: The inhibition was -2.45%.

Q: For `O=C1N=c2ccccc2=C1c1[nH]c(=S)[nH]c1O`, which inhibition is on record?
A: Its inhibition is 9.01%.

Q: For `CC(C(=O)N1CCN=C1c1ccccc1)N1C(=O)c2ccccc2C1=O` (centres undefined), which inhibition is on record?
A: The inhibition was -7.08%.

Q: With `O=C(CN1C(=O)NC2(CCCCC2)C1=O)Nc1ccc(Cl)cc1` as the molecule, how does the inhibition read?
A: The inhibition was -0.81%.

Q: With `C/C(=N/NC(=O)CCC(=O)Nc1ccc(Br)cc1)c1ccc(Br)cc1` as the molecule, how does the inhibition read?
A: Its inhibition is -21.4%.

Q: For `O=C(NNC(=O)c1ccco1)c1ccccc1`, which inhibition is on record?
A: The inhibition was -6.91%.

Q: For `O=C(NCc1ccccc1)c1ccco1`, which inhibition is on record?
A: Its inhibition is 64.3%.

Q: For `Cc1ccc(/C=C2\SC(=S)N(CCC(=O)NCCCN3CCOCC3)C2=O)cc1`, which inhibition is on record?
A: The inhibition was 8.18%.

Q: Which inhibition does the source give for `CCOc1ccc(C(=O)c2cc([N+](=O)[O-])ccc2Cl)cc1` here?
A: The inhibition was 6.56%.

Q: With `O=C(c1ccc(S(=O)(=O)Nc2ccccc2)cc1)N1CCC1` as the molecule, how does the inhibition read?
A: The inhibition was -11.7%.

Q: For `CCCNC1=C(C)C(=O)C2=C(C1=O)C(COC(N)=O)[C@]1(OC)C3NC3CN21` (some centres undefined), which inhibition is on record?
A: Its inhibition is 55.1%.

Q: For `CCN(CC)c1ccc2cc(C(N)=O)c(=N)oc2c1`, which inhibition is on record?
A: Its inhibition is 31.1%.

Q: For `COc1ccc(CCNC(=O)c2cc3cccc(OC)c3oc2=O)cc1OC`, which inhibition is on record?
A: The inhibition was 0.35%.

Q: For `CCN(CC)c1ccc2cc(C(C)=O)c(=O)oc2c1`, which inhibition is on record?
A: The inhibition was 3.33%.

Q: For `COc1cccc2cc(C(=O)NCc3ccc(Cl)cc3)c(=O)oc12`, which inhibition is on record?
A: The inhibition was 57.8%.

Q: With `Cn1c(=O)c(=O)n(C)c2cc(S(=O)(=O)N3CCN(Cc4ccccc4)CC3)ccc21` as the molecule, how does the inhibition read?
A: The inhibition was 5.19%.

Q: For `Nc1nc(-c2ccc3ccccc3c2)c(C2(O)C(=O)Nc3c(Br)cc(F)cc32)s1` (centres undefined), which inhibition is on record?
A: Its inhibition is 0.16%.

Q: With `COc1ccc(Cl)cc1NC(=O)CSc1nc(=O)n(CCN(C)C)c2c1CCCC2` as the molecule, how does the inhibition read?
A: Its inhibition is 16.1%.

Q: Which inhibition does the source give for `Clc1ccccc1N/N=C/c1ccc2c(c1)OCO2` here?
A: The inhibition was 28.4%.

Q: With `CN(CC(=O)NCCc1ccc(F)cc1)Cc1ccccc1` as the molecule, how does the inhibition read?
A: The inhibition was 20.9%.

Q: Which inhibition does the source give for `CC(CCc1ccccc1)NC(=O)CN(C)Cc1ccc(F)cc1` (centres undefined) here?
A: The inhibition was 18%.

Q: With `CCC(=O)N(C1=C(NC(C)C)C(=O)c2ccccc2C1=O)C(C)C` as the molecule, how does the inhibition read?
A: Its inhibition is 8.66%.

Q: With `CC(=O)N(C1=C(N)C(=O)c2ccccc2C1=O)c1ccccc1` as the molecule, how does the inhibition read?
A: Its inhibition is 4.83%.

Q: With `COC(=O)/C(=C/c1c[nH]c2ccccc12)[N+](=O)[O-]` as the molecule, how does the inhibition read?
A: The inhibition was 9.02%.

Q: With `COc1ccc2cc(Br)ccc2c1CC(=O)NCC1CCCO1` (centres undefined) as the molecule, how does the inhibition read?
A: The inhibition was 14.2%.

Q: For `O=S(=O)(c1ccc2c(c1)OCCO2)N1CCN(S(=O)(=O)c2ccco2)CC1`, which inhibition is on record?
A: The inhibition was 16.7%.

Q: For `c1ccc(CSc2ccc(-c3ccccn3)nn2)nc1`, which inhibition is on record?
A: Its inhibition is 36.2%.

Q: With `c1ccc(-c2ccc(SCc3cccnc3)nn2)nc1` as the molecule, how does the inhibition read?
A: Its inhibition is 63.6%.

Q: With `CCOC(=O)/C=C/C(=O)OCC(=O)Nc1ccc(Cl)cn1` as the molecule, how does the inhibition read?
A: The inhibition was 0.76%.

Q: Which inhibition does the source give for `CS(=O)(=O)c1cnc(-c2ccccc2)nc1Oc1ccc(Cl)cc1` here?
A: Its inhibition is -7.01%.

Q: For `O=P(O)(CCc1ccncc1)CN1CCCCC1`, which inhibition is on record?
A: The inhibition was -7.55%.

Q: For `COc1ccc(Nc2cc(C)nc3ccccc23)cc1`, which inhibition is on record?
A: Its inhibition is 36.9%.

Q: With `COc1ccc(Nc2cc(C)nc3ccc(OC)cc23)cc1` as the molecule, how does the inhibition read?
A: The inhibition was 41.2%.

Q: With `COc1cccc2c(N/N=C/c3ccccc3)cc(C)nc12` as the molecule, how does the inhibition read?
A: Its inhibition is 3.67%.

Q: Which inhibition does the source give for `COc1ccc2nc(C)cc(NCc3ccc(F)cc3)c2c1` here?
A: The inhibition was 38.9%.

Q: For `Cc1cc(N/N=C/c2ccc(N(C)C)cc2)c2ccccc2n1`, which inhibition is on record?
A: The inhibition was -1.58%.

Q: Which inhibition does the source give for `COc1ccccc1/C=N/Nc1cc(C)nc2ccc(C)cc12` here?
A: Its inhibition is -9.66%.

Q: With `COc1ccc(C(=O)COC(=O)C(CCSC)NC(=O)COc2ccccc2)c(OC)c1` (centres undefined) as the molecule, how does the inhibition read?
A: The inhibition was 30.9%.

Q: For `COc1ccccc1OCC(=O)NCc1n[nH]c(=O)c2ccccc12`, which inhibition is on record?
A: Its inhibition is -15.2%.

Q: Which inhibition does the source give for `O=C(COc1cccc2c1CCN(Cc1ccccc1)C2=O)N1CCCCC1` here?
A: Its inhibition is 10.8%.

Q: For `CCCC(=O)C1=C(O)C(C(=O)OC)C(C)(C)CC1=NCCc1ccc(OC)c(OC)c1` (centres undefined), which inhibition is on record?
A: Its inhibition is 19%.

Q: With `CCOc1ccc(-c2csc(NC(=O)CSCC(=O)O)n2)c2ccccc12` as the molecule, how does the inhibition read?
A: The inhibition was 11.9%.

Q: Which inhibition does the source give for `Cc1cccc(N/C(N)=N/c2nc(CSc3ccc(Cl)cc3)cc(=O)[nH]2)c1` here?
A: Its inhibition is -0.84%.

Q: For `CN(Cc1ccc(F)cc1)C(=O)C(Cc1ccccc1)NC(=O)c1ccccc1` (centres undefined), which inhibition is on record?
A: The inhibition was -6.89%.

Q: For `COc1ccc(Cc2nnc(NC(=O)c3ccc(C)cc3)s2)cc1OC`, which inhibition is on record?
A: The inhibition was -7.61%.

Q: With `CC(C)c1ccc(C2/C(=C(/O)c3ccccc3)C(=O)C(=O)N2CCCN2CCOCC2)cc1` (centres undefined) as the molecule, how does the inhibition read?
A: The inhibition was 3.66%.

Q: For `Cc1ccc(S(=O)(=O)NC(CC(C)C)C(=O)Nc2ccncc2)cc1` (centres undefined), which inhibition is on record?
A: The inhibition was 0.09%.

Q: Which inhibition does the source give for `CCOc1ccc(OCC(=O)c2c(O)c3ccccc3oc2=O)cc1` here?
A: The inhibition was 29.5%.

Q: Which inhibition does the source give for `O=C(c1c(O)c2ccccc2oc1=O)C1CCC1` here?
A: Its inhibition is 39%.

Q: For `COc1ccc(OCC(=O)c2c(O)c3ccccc3oc2=O)cc1`, which inhibition is on record?
A: Its inhibition is 23.3%.

Q: For `CC(=N)c1c(O)c2ccccc2oc1=O`, which inhibition is on record?
A: Its inhibition is -3.72%.

Q: Which inhibition does the source give for `Cc1ccccc1-c1nnc(SCC(=O)NC2CCCC2)n1C` here?
A: Its inhibition is 0.83%.

Q: For `C[C@H]1CN([C@@H](C)CO)C(=O)c2cc(NC(=O)C3CCCCC3)ccc2O[C@H]1CN(C)CC1CCCCC1`, which inhibition is on record?
A: Its inhibition is 5.45%.

Q: For `CCc1ccc(CNC(=O)c2ccc(OC)c(OC3CCN(C(C)C)CC3)c2)nc1`, which inhibition is on record?
A: Its inhibition is 2.53%.

Q: Which inhibition does the source give for `Cc1cccc(NC(=O)CCc2nnc3ccc(NCc4ccco4)nn23)n1` here?
A: The inhibition was -10.9%.

Q: For `COc1ccc(-c2cnn3c4c(c(C)nc23)CCN4C(C)C)cc1OC`, which inhibition is on record?
A: Its inhibition is 6.73%.

Q: For `CCOC(=O)Nc1ccc2c(c1)N(C(=O)CCN(C)C)c1ccccc1CC2`, which inhibition is on record?
A: The inhibition was -1.89%.

Q: For `CCOC(=O)Nc1ccc2c(c1)Sc1ccccc1N2C(=O)CCN1CCOCC1`, which inhibition is on record?
A: Its inhibition is 39.8%.

Q: With `CCOC(=O)Nc1ccc2c(c1)N(C(=O)CN)c1ccccc1CC2` as the molecule, how does the inhibition read?
A: Its inhibition is 22.7%.

Q: Which inhibition does the source give for `CCOC(=O)Nc1ccc2c(c1)N(C(=O)CCN1CCOCC1)c1ccccc1S2` here?
A: The inhibition was 20.2%.
